TDP1 cell CPT = growth inhibition of DT40 Tdp1-/-;hTDP1 cells with camptothecin (screen for TDP1 inhibitors). chicken DT40 Tdp1-/-;hTDP1 cells + 20 nM CPT, ATP luminescence, 48 h. Potency, µM (titrated, usually from 46.2 µM), inactives show at the top dose activity change, negative = growth inhibition, usual class: inhibitors. 420,000 tested, 12% active; further: potency means the concentration at half of the fitted maximal effect; nearly all actives have a fitted effect of over 55% in size
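Chicken DT40 Tdp1-/- cells complemented with human TDP1, 400 cells/well, exposed to compounds plus 20 nM camptothecin for at least 48 h at 37 C; viability read as ATP content by CellTiter-Glo luminescence.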
ELG1 repair inh = inhibitors of ELG1-dependent DNA repair in HEK293T cells; HEK293T ELG1-luciferase reporter, luminescence, 16 h; DNA damage induced by 5-fluorouridine; Potency, µM (top dose mostly 46.1 µM), for the others: at the highest dose activity change, negative = inhibition, actives largely listed as inhibitors; 330,000 tested, 2.3% active; AID 504467; further: potency means the concentration at half of the fitted maximal effect; nearly all actives have a fitted effect of over 55% in size
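Overnight (16 hr) co-exposure of 2,000 cells/well to 5-fluorouridine and compound at 37 °C preceded detection. Luciferase was quantified via ONE-Glo luminescence; loss of signal denotes inhibition.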
IL-1B inflam inh = blocks inflammasome-driven IL-1 beta release | THP-1 LPS/ATP IL-1B secretion, AlphaLISA, 16 h; stronger effect = lower value | 360,000 tested, 4.7% active | activity change, % at 57.5 µM | AID 743279; in the data active means activity change below about -50%; inconclusive means mostly about -30% to -49%
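Secreted IL-1B measured by AlphaLISA bead assay after 16 h compound exposure of THP-1 cells; compounds (final up to 57.5 uM) added 1 h before LPS (250 ng/mL) and ATP (1.25 mM) stimulation; lower signal means less secretion.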
Gal4-VP16 FLuc = inhibits Gal4-VP16 luciferase reporter, ROR gamma counter-screen; 310,000 tested, 3.5% active; Drosophila S2 Gal4-VP16 UAS-luciferase, luminescence, 20 h; Potency, µM (series often up to 53.6 µM), inactives show at the highest dose activity, negative = inhibition, usual class: inhibitors; AID 2546;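 further: Gal4-VP16 expression switched on by copper sulfate through the metallothionein promoter; potency means the concentration at half of the fitted maximal effect; nearly all actives have a fitted effect of over 50% in size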
RORgamma inh = blocks mouse ROR gamma transcriptional activity; P51450; Drosophila S2 Gal4-RORgamma UAS-luciferase reporter, 20 h; Potency, µM (series often up to 53.6 µM), inactives show at the top dose activity change, negative = inhibition, actives largely listed as inhibitors; 310,000 tested, 5.4% active; AID 2551; further: potency means the concentration at half of the fitted maximal effect; nearly all actives have a fitted effect of over 60% in size
Target sequence (P51450 whole entry, looked up, the tested form may be a part): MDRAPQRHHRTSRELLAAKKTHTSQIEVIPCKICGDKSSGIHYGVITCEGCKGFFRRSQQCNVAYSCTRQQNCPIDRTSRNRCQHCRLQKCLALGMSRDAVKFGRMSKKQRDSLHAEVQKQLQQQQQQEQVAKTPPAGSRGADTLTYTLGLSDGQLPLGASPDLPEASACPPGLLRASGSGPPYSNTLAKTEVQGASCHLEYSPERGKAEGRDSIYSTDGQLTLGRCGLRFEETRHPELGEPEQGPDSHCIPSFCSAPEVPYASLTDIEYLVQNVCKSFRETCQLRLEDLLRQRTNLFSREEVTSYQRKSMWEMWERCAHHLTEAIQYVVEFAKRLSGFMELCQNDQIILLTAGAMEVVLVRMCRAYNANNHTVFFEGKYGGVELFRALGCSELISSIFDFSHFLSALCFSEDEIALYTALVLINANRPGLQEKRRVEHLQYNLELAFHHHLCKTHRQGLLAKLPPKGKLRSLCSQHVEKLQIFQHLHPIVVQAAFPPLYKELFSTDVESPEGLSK
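Using a luciferase readout, inhibitors were identified by reduced reporter activity in Drosophila cells coexpressing a copper-inducible Gal4–ROR gamma fusion and UAS-driven Photinus luciferase, incubated 20 hr after 700 uM copper sulfate.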
DT40 TDP1 no CPT = qHTS for Inhibitors of human tyrosyl-DNA phosphodiesterase 1 (TDP1): qHTS in cells in absence of CPT | DT40 Tdp1-/- hTDP1 cells, no CPT, ATP luminescence, 48 h | Potency, µM (highest dose often 46.2 µM), without a hit: at the highest dose activity change, negative = growth inhibition, actives largely listed as inhibitors | 420,000 tested, 15% active; further: potency means the concentration at half of the fitted maximal effect; nearly all actives have a fitted effect of over 55% in size
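No-CPT arm: Tdp1-/-;hTDP1 DT40 cells (400/well) plus compounds, incubated ≥48 hr at 37 °C. Readout CellTiter-Glo luminescence.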
An asterisk follows results filed as active; i = inactive; ? = inconclusive; · = no result given; ! = not active in a repeat; [ ] = dose if it differs, or a comment. Hits are enriched below; roughly 21% of the tested compounds scored in any of these assays. Unless noted, the call rests on the fitted dose curve; in most records, active means well fitted curve in the direction sought with a large enough effect; inconclusive means small, poorly fitted or top-dose-only effect, or another doubt; inactive means no such curve, though single readings can be large; an effect the other way counts as inactive or inconclusive. On the % scale 0 is the no-effect control and ±100 the full control effect.

SMILES | TDP1 cell CPT | ELG1 repair inh | IL-1B inflam inh | Gal4-VP16 FLuc | RORgamma inh | DT40 TDP1 no CPT
O=C(CN1CCN(Cc2ccc(Cl)cc2)C1=O)NCCCN1CCOCC1 | -6% | 10% | -1 | -1% | -9% | -2%
O=S(=O)(Nc1ccc(-c2cn3ccccc3n2)cc1)c1ccccc1 | -4% | ? | ? | 8% | 24% | 18%
Clc1ccc(Cn2ncc3c(N4CCOCC4)ncnc32)cc1 | ? | ? | -11 | 17%[0.365 µM] | ? | 23µM*
CCOC(=O)c1c(C)[nH]c(C(=O)OCC(=O)Nc2sc(C(=O)N(C)C)c(C)c2C(=O)OCC)c1C | ? | 12µM* | -51* | · | · | 23µM*
COc1ccc(C(C)=O)cc1CC(=O)Nc1cccc(S(=O)(=O)N2CCOCC2)c1 | 16% | -29% | 33 | · | · | 3%
O=C(Nc1ccc(Cl)cc1)OCCN1CCOCC1 | -4% | · | 21 | · | · | -29%
O=C(O)C(Cc1ccccc1)N1C(=O)C2C3CCC(C3)C2C1=O (stereo unspecified) | -16% | · | 0 | · | · | -6%
Cc1ccc(S(=O)(=O)c2cc3c(=O)n4ccccc4nc3n(C3CCCCC3)c2=N)cc1 | ? | -1% | i | -11% | 2% | 21µM*
Cc1ccc(NC(=O)Cc2ccsc2)cc1Cl | ? | ? | -8 | 9% | 17% | -29%
O=C(NC(=S)N1CCN(c2ccc([N+](=O)[O-])cc2)CC1)c1ccccc1 | ? | -4% | 8 | 0.56µM* | 0.28µM* | 3.3µM*
O=C(CSc1nnc(C2CC2)n1C1CC1)c1ccc(Br)s1 | 4% | 28% | -3 | · | · | 3%
CCCCCOC(=O)c1ccc(NC(=O)c2ccco2)cc1 | -23% | 0% | 0 | -9% | 26% | ?
Cc1cn2c(=O)cc(COc3ccc(C(C)(C)C)cc3)nc2s1 | -27% | · | · | · | · | -19%
CCOc1ccc(C2C(C(=O)OC)=C(C)NC3=C2C(=O)c2ccccc23)cc1OC (stereo unspecified) | 18µM* | · | · | · | · | 21µM*
COc1cc(-c2noc(CCC(=O)Nc3cc(C)ccc3C)n2)cc(OC)c1OC | 18µM* | · | · | · | · | 12µM*
NC[C@@H]1O[C@@H](O[C@H]2[C@H](O)[C@@H](O[C@@H]3O[C@@H](CO)[C@H](O)[C@@H](N)[C@@H]3O)[C@H](N)C[C@@H]2N)[C@@H](O)[C@H](O)[C@H]1O | · | · | · | -10% | -12% | ·
COc1ccccc1NC(=O)c1cc(S(=O)(=O)N2CCN(c3ccccc3Cl)CC2)ccc1F | ? | · | · | · | · | -70%
Cc1ccc(CNC(=O)Cn2ccn(-c3cc(C)cc(C)c3)c(=O)c2=O)cc1 | -2% | · | · | · | · | -18%
CO[C@H]1C[C@@H]2C[C@H](O)C[C@@H](CC(=O)O[C@@H](/C=C\CC(C)C)C[C@@H]3CC[C@H](C)[C@@H](C1)O3)O2 | · | · | · | 12%[10 µM] | 13%[10 µM] | ·
CCOC(=O)N1CCC2(CC1)OC(=O)C(C)=C2C(=O)NCc1cccc(OC)c1 | -27% | · | · | · | · | ?
CC12CCC3c4ccc(O)cc4CCC3C1CC(=NO)C2O (stereo unspecified) | -25% | · | 29 | · | · | ?
CCOc1ccccc1NC(=O)Nc1ccc2nc(N3CCN(C)CC3)cc(C)c2c1 | ? | · | · | · | · | 23µM*
CCNc1ncc2nc(C)c(=O)n(CCc3ccccc3)c2n1 | 7.3µM* | · | · | -4% | -23% | ?
COc1cc(Nc2nc(SCC(=O)c3ccc(Cl)c(Cl)c3)nc3ccccc23)cc(OC)c1 | 1.3µM* | · | · | · | · | 0.65µM*
Cc1ccc(S(=O)(=O)c2cn(C)c3cc(N4CCCC(C)C4)c(F)cc3c2=O)c(C)c1 (stereo unspecified) | 23µM* | · | · | · | · | 23µM*
SMILES | TDP1 cell CPT | ELG1 repair inh | IL-1B inflam inh | Gal4-VP16 FLuc | RORgamma inh | DT40 TDP1 no CPT
CCOC(=O)[C@@H]1[C@H]2COc3ccccc3[C@H]2N2C(=O)N(c3cccc(C)c3)C(=O)[C@]12C | -9% | 8% | 8 | · | · | -6%
CCOC(=O)c1sc(NC(=O)CN2C(=O)NC3(CCCCCCC3)C2=O)c(C(=O)OCC)c1C | ? | ? | -29 | 0% | 8% | ?
O=C(NCCOC(=O)c1ccc([N+](=O)[O-])cc1)c1cccnc1 | -9% | 7% | 45 | -3%[10 µM] | -7% | -7%
O=S(=O)(NCC1CCCO1)c1ccc(S(=O)(=O)N(Cc2ccccc2F)C2CCCCC2)cc1 (stereo unspecified) | 13µM* | · | -8 | · | · | ?
O=C(Nc1nc(-c2ccco2)cs1)c1ccccc1 | 13µM* | ? | -21 | 10% | 43% | ?
C=CCn1c(SCC(=O)c2ccc(O)c(O)c2)nnc1-c1cccnc1 | -16% | 0% | 28 | -4% | 3% | 7%
CCOC(=O)C1=C(C)N(C[C@@H]2CC[C@@H](Cc3ccc(-c4ccccc4)cc3)O2)C(=O)NC1C1CC1 (stereo partly specified) | ? | ? | 11 | · | · | 21µM*
Oc1c(Cl)cc(Cl)cc1C=Nc1ccccc1N1CCCC1 | · | -18% | · | ? | 16µM* | ·
O=c1[nH]c2ccccc2nc1/C=C(\O)c1cccs1 | -18% | ? | 120 | -5% | 31% | ?
CCC(C)[C@H](NC(=O)N1CCn2c1nc1ccccc12)C(=O)NCCc1ccccc1 (stereo partly specified) | 21µM* | 10% | -59* | 8% | ? | ?
O=C(NNC(=S)NC(=O)c1cccc([N+](=O)[O-])c1)c1ccc(O)cc1 | -1% | 15% | 15 | 13µM* | 13µM* | 5%
Cc1ccnc2ccc(F)cc12 | 1% | · | · | · | · | -2%
CCOC(=O)N1CCN(S(=O)(=O)c2ccc(C(=O)N(CCCN(C)C)c3nc4ccc(CC)cc4s3)cc2)CC1 | ? | 14% | -62* | -18% | -11% | ?
c1ccc(CC[C@@H]2CC[C@@H](CCc3ccccc3)N2)cc1 | 12µM* | 13% | -2 | · | · | 18µM*
COc1cc(C(=S)N2CCOCC2)ccc1OC(=O)c1ccc([N+](=O)[O-])cc1[N+](=O)[O-] | ? | -13% | 0 | 13µM* | ? | ?
CCOC(=O)C1=CCN(S(=O)(=O)c2ccccc2C)C1c1ccc(Br)cc1 (stereo unspecified) | ? | · | -19 | · | · | ?
COc1ccc(N2CCN(C(c3nnnn3C3CCCC3)C(C)C)CC2)cc1 (stereo unspecified) | 21µM* | ? | 14 | -1% | 27% | 18µM*

Screens deposited in PubChem by National Center for Advancing Translational Sciences (NCATS).
